# The whole screen tested about 16,000 compounds, of which about 5,100 (32%) were called active. About 25% were inconclusive and are not listed. Calls follow the shape of the dose curve; as a rule, active = well fitted curve in the direction sought with a large enough effect; inconclusive = small, poorly fitted or top-dose-only effect, or effect the other way; inactive = no such curve, though single readings can be large or run the other way. The list shows a part of the results.
# Molecular target: Cytochrome P450 3A4 (Homo sapiens) (UniProt P08684)
# Test: Cytochrome panel assay with activity outcomes
# Settings: recombinant CYP, pro-luciferin dealkylation, luminescence, p450-cyp3a4; series mostly up to 57.1 µM
# % is scaled to controls: 0 for no effect and ±100 for the full control effect.
# Chain of Cytochrome P450 3A4 (Homo sapiens) (P08684 whole entry, looked up): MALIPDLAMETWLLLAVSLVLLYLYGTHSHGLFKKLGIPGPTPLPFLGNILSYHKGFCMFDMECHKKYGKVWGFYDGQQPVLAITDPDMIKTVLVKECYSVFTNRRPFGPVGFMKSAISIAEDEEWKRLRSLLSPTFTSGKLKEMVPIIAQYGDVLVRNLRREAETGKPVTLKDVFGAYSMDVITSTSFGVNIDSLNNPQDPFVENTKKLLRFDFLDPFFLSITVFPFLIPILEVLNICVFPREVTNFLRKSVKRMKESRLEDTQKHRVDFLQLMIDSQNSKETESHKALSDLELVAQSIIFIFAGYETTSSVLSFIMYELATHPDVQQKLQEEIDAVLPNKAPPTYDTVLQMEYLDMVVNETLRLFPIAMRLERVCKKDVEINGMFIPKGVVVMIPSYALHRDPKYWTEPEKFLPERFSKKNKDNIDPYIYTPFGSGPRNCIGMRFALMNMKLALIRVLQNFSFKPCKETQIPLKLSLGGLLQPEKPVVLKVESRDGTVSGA
SMILES,AC50,"activity, negative = inhibition"
CCc1c(O)nc(SCC(=O)NC(C)(C)C)n(-c2ccccc2)c1=O,–,-1.41% [at 2.29 µM] (inactive)
CCCN(CCO)Cc1ccc(F)c(Br)c1,inactive,–
CCOc1ccc(-n2c(=O)[nH]cc(C(=O)N3CCCc4ccccc43)c2=O)cc1,inactive,–
CC[N+](CC)(CC)CC,inactive,–
COc1ccc(N(CC(=O)NCc2cccc(OC)c2)S(=O)(=O)c2c(C)noc2C)cc1,1.78 µM (active),–
Cc1cccc(C)c1NC(=O)COc1cccc(/C=N/NC(=O)C(=O)NCc2ccccc2)c1,inactive,–
O=C(O)CN=C1NC2(CCCC2)Cc2ccccc21,inactive,–
O=C(O)c1cc2cc(Cl)ccc2oc1=O,inactive,–
C[C@@H](c1ccccc1)N1C(=O)[C@@H]2[C@H]3C(=CC[C@H]2C1=O)C(=O)[C@H]1O[C@H]1[C@H]3O,–,-19.9% [at 11.4 µM] (inactive)
O=S1(=O)C=C(Oc2ccc3ccccc3c2)c2ccccc21,inactive,–
O=C(CCN1CCCCC1)N1CCc2c([nH]c3ccccc23)[C@H]1c1cccnc1,–,-11.2% [at 11.4 µM] (inactive)
Cc1nn(C)c(Cl)c1NC(=O)OCc1ccc(F)cc1,inactive,–
Cc1ccccc1C(=O)c1c[nH]c(C(=O)NCC2CCCO2)c1 (configuration not stated),–,2.67% [at 11.4 µM] (inactive)
Cc1cccc2sc(NC(=O)C3c4ccccc4Oc4ccccc43)nc12,12.6 µM (active),–
O=C1/C(=C\c2ccccn2)SC(=S)N1Nc1ncc(C(F)(F)F)cc1Cl,3.16 µM (active),–
Cn1c([N+](=O)[O-])cnc1COC(N)=O,inactive,–
Cn1sc(NC(=O)c2ccccc2Cl)nc1=O,inactive,–
Cc1ccc(C(=O)NCc2ccc(N3CCN(C(=O)OC(C)(C)C)CC3)cc2)cc1,inactive,–
Cc1ccccc1OCCCN1CCCC1,inactive,–
Cn1c(=O)c2c(ncn2CCO)n(C)c1=O,inactive,–
COc1cc(/C=N/O)cc(Br)c1OCc1ccc(Cl)cc1,15.8 µM (active),–
N#Cc1cccc(-c2nc(NCc3cccs3)c3ccccc3n2)c1,3.98 µM (active),–
COc1cc(-c2nnc(SCC3(c4ccc(Br)cc4)OCCO3)o2)cc(OC)c1OC,12.6 µM (active),–
CCN(CC)c1ccc2c(c1)OC(N)=C(C#N)C2c1cccnc1 (configuration not stated),0.891 µM (active),–
c1nc(NC2CCNCC2)c2cc(-c3ccc4c(c3)OCO4)ccc2n1,25.1 µM (active),–
CC(C)CCn1nnnc1C(c1ccc(F)cc1)N1CCN(C(=O)c2ccco2)CC1 (configuration not stated),7.94 µM (active),–

SMILES,AC50,"activity, negative = inhibition"
COc1ccccc1CNc1ncnc2ccc(-c3cccnc3)cc12,2 µM (active),–
C[C@@H](NCc1cc(Br)cc2[nH]c(=O)c(=O)[nH]c12)P(=O)(O)O,inactive,–
c1cn(-c2ncnc3ccc(-c4ccoc4)cc23)cn1,0.631 µM (active),–
Nc1c(-c2ccccc2)cnn1-c1cccc([N+](=O)[O-])c1,14.1 µM (active),–
Fc1ccc2c(c1)C(c1ccncc1)=NNC(c1ccc(Cl)cc1)=N2,1.78 µM (active),–
Cc1ccc(NC(=O)/C(=C\c2cccnc2)NC(=O)c2ccco2)cc1,inactive,–
NC(=O)NCc1ccc(Cl)cc1,–,4.51% [at 11.4 µM] (inactive)
CCC(=O)O[C@@H]1[C@H](C)O[C@H](O[C@H]2[C@@H](N(C)C)[C@H](O)[C@@H](O[C@@H]3[C@@H](CC=O)C[C@@H](C)[C@@H](O)/C=C\C=C/C[C@@H](C)OC(=O)C[C@@H](OC(=O)CC)[C@H]3OC)O[C@H]2C)C[C@]1(C)O,inactive,–
COc1ccc(-n2c(=O)c(-c3ccc(Cl)cc3)nc3cncnc32)cc1,15.8 µM (active),–
CC(=O)C[C@H](c1ccc([N+](=O)[O-])cc1)c1c(O)c2ccccc2oc1=O,inactive,–
CCOC(=O)Cn1c(-c2ccccc2)nc2ccccc2c1=O,inactive,–
CNc1nc(C)cc(C)c1S(=O)(=O)c1ccc(C)cc1,4.47 µM (active),–
CC(C)CCN1C(=O)c2ccc(-c3nc4ccccc4c(=O)o3)cc2C1=O,–,-5.78% [at 11.4 µM] (inactive)
CC(=O)[C@H]([C@@H](c1ccccc1)N1CCOCC1)N1CCOCC1,–,-29.9% [at 11.4 µM] (inactive)
CN(C)c1ccc(/C=C2/C(=O)Nc3ccccc32)cc1,10 µM (active),–
CNC(=O)Oc1ccc2c(c1)[C@@]1(C)CCN(C)[C@@H]1N2C,inactive,–
CCc1ccc(N/C(SCc2ccccc2C)=C(/C#N)C(=O)NCc2ccco2)cc1,6.31 µM (active),–
O=C(c1c[nH]c(=O)n(-c2ccccc2)c1=O)N1CCc2ccccc21,inactive,–
O=S1(=O)[C@H]([C@H]2CC3c4ccccc4C2c2ccccc23)[C@@H](N2CCCCC2)[C@@H]1c1ccccc1,1 µM (active),–
O=C(Nc1cccc2ccccc12)c1ccccc1,3.16 µM (active),–
O=C(OCCCN1CCCCC1)c1ccc(O)cc1,inactive,–
O=C(CN1CCN(S(=O)(=O)c2ccccc2)CC1)NC(=O)NCc1ccccc1,inactive,–
Cn1c(CCN2CCCCC2)nc2cc([N+](=O)[O-])ccc21,inactive,–
CN(C)Cc1ccccc1-c1cc(NC2CC2)ncn1,25.1 µM (active),–
Cc1[nH]nc(-c2ccc(O)cc2O)c1-c1ccc(Cl)cc1,3.55 µM (active),–
COC(=O)[C@@]1(Cc2ccc(F)cc2)[C@H]2c3cc(C(=O)N(C)C)n(CCCNc4ccc(C(F)(F)F)cc4Cl)c3C[C@H]2CN1C(=O)c1ccccc1,1.58 µM (active),–

SMILES,AC50,"activity, negative = inhibition"
O=C(O)CCC(=O)Nc1ccc(C(=O)N2CCCCC2)cc1,inactive,–
CC(C)OC(=O)c1cc2ccccc2oc1=O,inactive,–
CCOC(=O)c1cc2sc(C)cc2n1CC(=O)N1CCN(C(=O)c2ccco2)CC1,14.1 µM (active),–
N#Cc1ccccc1Sc1ccccc1N,17.8 µM (active),–
O=C(/C=C\c1ccc(O)c(O)c1)O[C@@H]1C[C@](O)(C(=O)O)C[C@@H](O)[C@@H]1O,inactive,–
COc1ccc(OC)c(C2N(c3cc(C)on3)C(=O)C3CCCN32)c1 (configuration not stated),inactive,–
COc1cc2c(cc1OC)-c1cc3ccc(OC)c(OC)c3c[n+]1CC2,–,-16.2% [at 25.6 µM] (inactive)
CCOc1ccc(S(=O)(=O)NCc2ccc(F)cc2)c2cccnc12,15.8 µM (active),–
CCOC(=O)N/N=C1/C[C@@H](O)[C@@H](O)[C@@H]2[C@@H]3C(=O)N(Cc4ccccc4)C(=O)[C@H]3CC[C@H]12,–,-22% [at 11.4 µM] (inactive)
Cc1noc(C)c1-c1cncnc1Nc1ccccc1,3.16 µM (active),–
O=C(N/N=C1/C[C@@H](O)[C@@H](O)[C@@H]2[C@@H]3C(=O)N(Cc4ccc5c(c4)OCO5)C(=O)[C@H]3CC[C@@H]12)OCc1ccccc1,1.26 µM (active),–
O=C(Nc1ccccc1)[C@@]12C[C@@H]1/C(=N/O)c1ccccc1O2,inactive,–
CC(C)Nc1nc(Oc2ccc(Cl)cc2)cc(C(F)(F)F)n1,inactive,–
CN(C)c1ccc(-c2cncnc2NCCN2CCOCC2)cc1,3.16 µM (active),–
COCCn1c(=O)c(-c2cc(F)cc(F)c2)nc2cnc(Nc3cccc(OC)c3)nc21,7.94 µM (active),–
CCNC(=O)C/C(C)=N/NC(=O)C12CC3CC(CC(C3)C1)C2,–,18.8% [at 2.29 µM] (inactive)
CN(C)c1cc[n+](CC(=O)Nc2cc(C(F)(F)F)ccc2Cl)cc1,inactive,–
O=C(CN1CCN(C2CCCCC2)CC1)NCCC1=CCCCC1,inactive,–
CON1C(=O)C(=O)N(OC)C(C)(C)C1C (configuration not stated),inactive,–
CCC[C@@H]1C[C@@]1(CCC)C(NS(=O)(=O)c1cccc2cccnc12)c1ccc(Cl)cc1 (some centres not stated),0.794 µM (active),–
CCOc1ccc(CC(=O)Nc2sc(Cc3ccccc3)c(C)c2C(N)=O)cc1OCC,20 µM (active),–
Cc1noc(C)c1CS(=O)(=O)c1ccc(Br)cc1,15.8 µM (active),–
C[N+](C)(C)CCCCCCCCCC[N+](C)(C)C,–,11.2% [at 25.6 µM] (inactive)
CC[N+](C)(CC)CCOC(=O)C1c2ccccc2Oc2ccccc21,–,-8.91% [at 25.6 µM] (inactive)
O=C1CCC(c2ccc(-n3ccnc3)cc2)=NN1,1.58 µM (active),–
O=C(Nc1ccc(-n2nncc2-c2ccco2)cc1)c1cc2ccccc2oc1=O,4.47 µM (active),–

SMILES,AC50,"activity, negative = inhibition"
C[n+]1cn(CC(O)COCc2ccccc2)c2ccccc21 (configuration not stated),inactive,–
CN1[C@@H]2CC[C@H]1CC(OC(c1ccccc1)c1ccccc1)C2 (some centres not stated),inactive,–
O=C(CCS(=O)(=O)c1cccc2nsnc12)NC1CCCCC1,5.01 µM (active),–
O=S(=O)(O)c1ccc(N=Nc2ccc3c(S(=O)(=O)O)cccc3c2O)c2ccccc12,–,-9.88% [at 11.4 µM] (inactive)
CCCN(CCC)CCCNC(=O)c1ccc2c(c1)N(CC)C(=O)c1ccccc1S2=O (configuration not stated),inactive,–
COc1ccc2c(c1)c(CC(=O)O)c(C)n2C(=O)c1ccc(Cl)cc1,inactive,–
CCCCNC(=O)NS(=O)(=O)c1ccc(C(=O)OC(C)C)o1,inactive,–
COC(=O)N1CCC2(CC1)CN(C(=O)Nc1ccc(OC)cc1)C2,inactive,–
O=C(O)C1CCN(c2c([N+](=O)[O-])cc(C(F)(F)F)cc2[N+](=O)[O-])CC1,inactive,–
O=C(Nc1ccccc1Cl)c1ccccc1Cl,inactive,–
O=C(Nc1cccc2nsnc12)c1ccc(-c2cccc(Cl)c2)o1,–,1.55% [at 2.29 µM] (inactive)
CCOC(=O)C1CN(S(=O)(=O)c2cccc(C(F)(F)F)c2)c2cc(CC(=O)OC)ccc2O1 (configuration not stated),5.01 µM (active),–
COC(=O)CNC(c1ccccc1Cl)c1cc(Br)ccc1NC(=O)CCN1CCOCC1 (configuration not stated),3.55 µM (active),–
CNc1nc(-c2cccc(C#N)c2)nc2ccccc12,10 µM (active),–
Cc1ccc(-n2c(=O)c3sccc3n(CC(=O)NCc3ccco3)c2=O)cc1F,inactive,–
NNC(=O)CNC(c1ccccc1)c1cc(Br)ccc1NC(=O)c1ccccc1Br (configuration not stated),0.794 µM (active),–
COCCn1c(=O)c(C)nc2cnc(N3CCN(C)CC3)nc21,inactive,–
CSc1nc(Cl)cc(N(CCO)CCO)n1,inactive,–
COc1ccc(N2C(=O)CC(S/C(N)=N/N=C(\C)c3cccs3)C2=O)cc1 (configuration not stated),14.1 µM (active),–
CC(C)(C)c1ccc(C(=O)c2c[nH]c(C(=O)NCCCn3ccnc3)c2)cc1,0.282 µM (active),–
O=C(N/N=C/C=C/c1ccccc1)c1cc2c(ccc3ccccc32)o1,inactive,–
COc1ccc(C(=O)Nc2cccc3c2C(=O)NC3=O)cc1S(=O)(=O)N1CCOCC1,–,1.45% [at 2.29 µM] (inactive)
CC(/C=C/c1ccccc1)=N/NC(=O)CNC(=O)c1ccc2c(c1)OCO2,6.31 µM (active),–
Cc1ccsc1-c1nc(-c2ccccc2)c(-c2ccccc2)[nH]1,14.1 µM (active),–

# — PubChem BioAssay AID1851 (National Center for Advancing Translational Sciences (NCATS), 2009)
